HT1080-NT tox = kills 2HG-producing HT-1080-NT fibrosarcoma cells. Potency, µM (titrated, usually from 46.1 µM), without a hit: at the highest dose activity, negative = less viability, most hits filed as cytotoxic. HT-1080-NT fibrosarcoma viability, CellTiter-Glo ATP luminescence, 48 h. 360,000 tested, 1.6% active. AID 686970;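 further: NT is the 2HG producing partner of a matched IDH1 knockdown line; 0% = DMSO-treated cells and -100% = media-only wells without cells; nearly all actives have a fitted effect of over 55% in size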
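HT-1080-NT; 750 cells/well; 5% FBS RPMI; 48 h compound, 37 degrees C; CellTiter-Glo luminescence; curve fitting and curve-class assignment.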
TGFb inhibitor = blocks TGF-b signaling | AID 588855 | Potency, µM (titrated, usually from 46.1 µM), for the others: at the highest dose activity, negative = inhibition, hits mostly inhibitors | HepG2 CAGA-GFP TGF-b/SMAD3 reporter, GFP fluorescence, 18 h; TGF-beta stimulated, 500 pg/mL final | 410,000 tested, 1.2% active; further: on the % scale 0 is the no-effect control and ±100 the full control effect; nearly all actives have a fitted effect of over 65% in size
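Cell-based qHTS in HEPG2 carrying a CAGA-GFP Smad reporter; compounds added before 500 pg/mL final TGF-beta, 18 h incubation at 37 degrees C, GFP fluorescence quantified per cell by imaging cytometry.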
HepG2 viability = counter-screen for TGF-b inhibitors: cytotoxicity in HepG2 cells | HepG2 CAGA-GFP viability, ATP luminescence, 18 h | Potency, µM (doses to about 46.1 µM), for the others: at the top dose activity change, negative = cytotoxicity, hits mostly cytotoxic | 410,000 tested, 0.76% active
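HepG2 CAGA-GFP cells (1000/well, DMEM with 1% FBS) received compound, then TGF-beta at 500 pg/mL final, and were incubated 18 hours at 37 degrees C. Viability was read by CellTiter-Glo luminescence. Media-only wells were set as complete cell-killing and DMSO as no toxicity.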
HT1080 IDH1KD tx = toxicity to HT-1080 IDH1 knockdown cells (counter line). Potency, µM (series often up to 46.1 µM), inactives show top-dose activity, negative = toxicity, actives largely listed as cytotoxic. 360,000 tested, 2% active. HT-1080 IDH1 knockdown viability, ATP luminescence, 48 h. AID 686971;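 further: 0% = DMSO wells and -100% = cell-free medium wells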
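CellTiter-Glo luminescence after 48 h compound exposure at 37 degrees C of IDH1-knockdown HT-1080 cells in 5% FBS RPMI. %Activity scaled between DMSO wells and cell-free media wells, with curves fitted and assigned curve classes.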
DT40 TDP1 no CPT = qHTS for Inhibitors of human tyrosyl-DNA phosphodiesterase 1 (TDP1): qHTS in cells in absence of CPT. DT40 Tdp1-/- hTDP1 cells, no CPT, ATP luminescence, 48 h. Potency, µM (top dose mostly 46.2 µM), for the others: at the top dose activity change, negative = growth inhibition, most hits filed as inhibitors. 420,000 tested, 15% active. AID 686978, 2013; further: on the % scale 0 is the no-effect control and ±100 the full control effect; nearly all actives have a fitted effect of over 55% in size
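Stably hTDP1-transfected Tdp1-null chicken DT40 cells were treated with library compounds minus camptothecin and grown for at least 48 hr at 37 °C, after which cellular ATP was quantified by luminescence.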
TDP1 cell CPT = growth inhibition of DT40 Tdp1-/-;hTDP1 cells with camptothecin (screen for TDP1 inhibitors); chicken DT40 Tdp1-/-;hTDP1 cells + 20 nM CPT, ATP luminescence, 48 h; Potency, µM (highest dose often 46.2 µM), inactives show top-dose activity change, negative = growth inhibition, most hits filed as inhibitors; 420,000 tested, 12% active; AID 686979; further: on the % scale 0 is the no-effect control and ±100 the full control effect; nearly all actives have a fitted effect of over 55% in size
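Cell growth measured by CellTiter-Glo luminescence after a minimum 48 h, 37 C compound exposure with 20 nM CPT in Tdp1-knockout DT40 cells stably expressing hTDP1, seeded 400/well; qHTS titration format.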
* = called active by the depositor; u = inconclusive; x = no result given. An excerpt weighted towards active compounds, which were near 17% of everything screened. The call rests on the fitted dose curve; in most records, active means well fitted curve in the direction sought with a large enough effect; inconclusive means small, poorly fitted or top-dose-only effect, or another doubt; inactive means no such curve, though single readings can be large; an effect the other way counts as inactive or inconclusive. Potency means the concentration at half of the fitted maximal effect.

SMILES	HT1080-NT tox	TGFb inhibitor	HepG2 viability	HT1080 IDH1KD tx	DT40 TDP1 no CPT	TDP1 cell CPT
Cc1ccc(-c2nnc(Nc3ccc(Br)cc3)c3ccccc23)cc1S(=O)(=O)N1CCOCC1	x	u	-44%	x	x	x
COc1cccc(C(=O)Nc2cc(C)nn2-c2ccccc2)c1OC	-1%	-1%	1%	-15%	23µM*	u
COc1ccc(C(=Cc2ccccc2[N+](=O)[O-])C(=O)O)cc1	-4%	23%	-5%	-3%	-8%	-9%
CCOC(=O)N/N=C/c1cn(CCCOc2ccc(C)cc2)c2ccccc12	1%	-27%	-22%	-7%	21µM*	u
CCOC(=O)[C@]12CCC=C1N(Cc1ccccc1)C(=O)[C@H](CC(=O)NCc1ccc(OC)c(OC)c1)C2	6%	x	x	-12%	u	u
O=C1C(=C(c2ccccc2)N2CCOCC2)Cc2ccccc21	15µM*	3.2µM*	8.9µM*	4.6µM*	0.82µM*	1.2µM*
O=C(NC(=S)NC1C2CC3CC(C2)CC1C3)c1ccccc1 (centres undefined)	-27%	-29%	-18%	u	u	u
COC(=O)c1nccnc1C(=O)Nc1ccccc1N1CCOCC1	1%	-14%	-17%	1%	-3%	-3%
Cc1cc(SCC(=O)NC2CC2)nc2ccccc12	9%	-3%	-1%	6%	-8%	2%
CCOc1ccc2ccc(OCC)c(/C=N/n3cnnc3)c2c1	-25%	-18%	-5%	-23%	u	0%
CC(C)CCCN1C(N(C)C)=NC[C@@H]1Cc1ccccc1	-15%	8%	3%	-18%	21µM*	21µM*
CCOc1ccccc1C(=O)N(Cc1ccco1)Cc1ccccc1F	x	-3%	-27%	x	21µM*	21µM*
O=C(N=C1c2ccccc2CN1c1ccccc1)c1cccc([N+](=O)[O-])c1	-3%	-2%	-27%	0%	12µM*	-13%
COc1cc(NC(=O)c2ccccc2F)c(OC)cc1NC(=O)CN1CCCCC1	-14%	-14%	-23%	-20%	16µM*	u
CCN(CC(=O)Nc1cc(Cl)ccc1C)C(=O)c1cc(S(=O)(=O)N2CCCCCC2)ccc1OC	-2%	-6%	-24%	-7%	18µM*	u
COc1ccc(NC(=O)CSC2=Nc3ccccc3C3=NC(CCC(=O)NC4CCCCC4)C(=O)N23)cc1 (centres undefined)	x	-7%	-2%	x	-26%	u
CCN1CCN(c2cc(C)c3cc(NC(=S)NCCCOC)ccc3n2)CC1	-14%	-3%	-8%	-6%	2%	u
Cc1cc2cc(CCNC(=O)c3cccc([N+](=O)[O-])c3)c(=O)[nH]c2cc1C	5%	-2%	6%	0%	16µM*	u
Cc1ccc(C)c(S(=O)(=O)NCC(c2ccco2)S(=O)(=O)c2ccc(F)cc2)c1 (centres undefined)	x	11µM*	-37%	x	1.2µM*	1.3µM*
O=C(NCc1cccnc1)C12CC3CC(CC(Cl)(C3)C1)C2	-3%	5%	8%	11%	24%	-12%

Bioassay records: PubChem, National Center for Advancing Translational Sciences (NCATS)
